The supplement of paper PMC11732987, “Enantioselective OTUD7B fragment discovery through chemoproteomics screening and high-throughput optimisation” (Communications Chemistry, 2025)

Assays:
Experiment in all cases: log2 ratio of Biotin-Ahx-Ub-VS probe labelling (fragment/DMSO); higher = less target engagement (more negative = stronger competition), active = hit call of the paper (q ≤ 0.05, log2 ratio ≤ -1)
Conditions in all cases: compound concentration: 200 uM; treatment time: 3 h
USP19 = target: T1, USP19 (UniProt O94966)
T1 sequence (whole entry): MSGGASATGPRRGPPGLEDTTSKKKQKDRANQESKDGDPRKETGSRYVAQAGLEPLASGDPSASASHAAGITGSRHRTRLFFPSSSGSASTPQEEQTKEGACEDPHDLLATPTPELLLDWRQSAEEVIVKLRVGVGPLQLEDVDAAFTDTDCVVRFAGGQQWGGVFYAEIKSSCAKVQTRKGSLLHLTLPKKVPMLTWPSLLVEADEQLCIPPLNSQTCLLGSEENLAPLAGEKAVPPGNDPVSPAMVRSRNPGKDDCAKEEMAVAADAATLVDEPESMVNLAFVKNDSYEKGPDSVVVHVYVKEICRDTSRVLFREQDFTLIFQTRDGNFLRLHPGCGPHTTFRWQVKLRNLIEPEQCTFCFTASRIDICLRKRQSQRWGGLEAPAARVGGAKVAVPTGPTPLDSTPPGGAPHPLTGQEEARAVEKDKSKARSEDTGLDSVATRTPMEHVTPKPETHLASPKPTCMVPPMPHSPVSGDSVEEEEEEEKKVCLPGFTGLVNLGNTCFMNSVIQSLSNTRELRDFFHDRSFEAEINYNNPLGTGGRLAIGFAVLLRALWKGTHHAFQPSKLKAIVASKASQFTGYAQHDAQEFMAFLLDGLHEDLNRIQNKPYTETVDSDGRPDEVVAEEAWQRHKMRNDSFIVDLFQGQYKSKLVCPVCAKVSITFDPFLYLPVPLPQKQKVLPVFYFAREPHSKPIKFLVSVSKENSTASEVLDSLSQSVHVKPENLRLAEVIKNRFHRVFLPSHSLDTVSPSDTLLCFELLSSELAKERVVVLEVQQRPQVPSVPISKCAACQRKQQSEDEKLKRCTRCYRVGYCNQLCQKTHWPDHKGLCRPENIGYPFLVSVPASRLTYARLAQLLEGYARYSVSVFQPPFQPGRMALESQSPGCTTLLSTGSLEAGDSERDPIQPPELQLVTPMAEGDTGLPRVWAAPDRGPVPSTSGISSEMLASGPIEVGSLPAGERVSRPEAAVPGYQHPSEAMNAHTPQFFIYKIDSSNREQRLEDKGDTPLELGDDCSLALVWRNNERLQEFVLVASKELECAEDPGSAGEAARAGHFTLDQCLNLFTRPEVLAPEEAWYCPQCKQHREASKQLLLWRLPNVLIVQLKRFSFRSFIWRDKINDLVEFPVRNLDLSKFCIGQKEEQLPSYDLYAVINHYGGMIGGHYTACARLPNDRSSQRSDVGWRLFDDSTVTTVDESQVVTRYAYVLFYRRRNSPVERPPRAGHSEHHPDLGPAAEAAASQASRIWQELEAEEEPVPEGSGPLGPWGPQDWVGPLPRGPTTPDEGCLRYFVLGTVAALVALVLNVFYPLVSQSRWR
Method in brief: (§1)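 Triplicate samples of HEK293T lysate, 495 µg each, received fragment at 200 µM or vehicle for 3 h, followed by Biotin-Ahx-Ub-VS (0.5 µM final) for 1 h. After NeutrAvidin enrichment of labelled DUBs and LysC/trypsin digestion, peptides were run by diaPASEF LC-MS/MS. The values are average log2 fragment/vehicle ratios from global-median-normalised Spectronaut label-free quantities, tested by unpaired t-test on proteins having ≥2 unique peptides.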

USP24 = USP24 (UniProt Q9UPU5)
Method in brief: as §1

USP25 = target: T2, USP25 (UniProt Q9UHP3)
T2 sequence (whole entry): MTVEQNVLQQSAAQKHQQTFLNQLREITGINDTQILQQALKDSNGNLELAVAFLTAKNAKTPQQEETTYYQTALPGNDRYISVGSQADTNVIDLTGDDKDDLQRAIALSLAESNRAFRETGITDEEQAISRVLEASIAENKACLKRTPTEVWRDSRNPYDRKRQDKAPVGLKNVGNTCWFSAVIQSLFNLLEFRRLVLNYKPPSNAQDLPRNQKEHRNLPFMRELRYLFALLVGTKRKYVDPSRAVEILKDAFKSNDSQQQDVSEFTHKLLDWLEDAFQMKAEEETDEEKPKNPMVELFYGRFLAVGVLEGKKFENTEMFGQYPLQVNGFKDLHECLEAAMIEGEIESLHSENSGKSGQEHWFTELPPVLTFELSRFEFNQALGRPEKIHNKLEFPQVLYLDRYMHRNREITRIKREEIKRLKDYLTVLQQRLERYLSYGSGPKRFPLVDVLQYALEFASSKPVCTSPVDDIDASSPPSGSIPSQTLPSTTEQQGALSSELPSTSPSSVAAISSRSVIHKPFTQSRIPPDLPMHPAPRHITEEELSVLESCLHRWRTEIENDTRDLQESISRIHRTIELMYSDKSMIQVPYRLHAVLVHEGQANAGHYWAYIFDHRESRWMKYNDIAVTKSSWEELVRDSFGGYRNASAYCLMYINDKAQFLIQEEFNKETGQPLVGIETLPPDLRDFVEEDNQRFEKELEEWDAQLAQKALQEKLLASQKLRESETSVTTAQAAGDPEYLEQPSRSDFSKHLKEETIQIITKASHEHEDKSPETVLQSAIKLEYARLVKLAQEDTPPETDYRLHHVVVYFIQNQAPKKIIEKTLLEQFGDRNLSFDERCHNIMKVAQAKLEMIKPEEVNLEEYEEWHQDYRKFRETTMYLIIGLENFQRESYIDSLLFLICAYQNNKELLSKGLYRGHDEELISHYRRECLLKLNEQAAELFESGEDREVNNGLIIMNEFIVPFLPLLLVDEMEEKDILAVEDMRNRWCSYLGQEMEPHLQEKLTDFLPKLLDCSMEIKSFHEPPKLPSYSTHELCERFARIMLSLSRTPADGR
Method in brief: as §1

USP28 = target: T3, USP28 (UniProt Q96RU2)
T3 sequence (whole entry): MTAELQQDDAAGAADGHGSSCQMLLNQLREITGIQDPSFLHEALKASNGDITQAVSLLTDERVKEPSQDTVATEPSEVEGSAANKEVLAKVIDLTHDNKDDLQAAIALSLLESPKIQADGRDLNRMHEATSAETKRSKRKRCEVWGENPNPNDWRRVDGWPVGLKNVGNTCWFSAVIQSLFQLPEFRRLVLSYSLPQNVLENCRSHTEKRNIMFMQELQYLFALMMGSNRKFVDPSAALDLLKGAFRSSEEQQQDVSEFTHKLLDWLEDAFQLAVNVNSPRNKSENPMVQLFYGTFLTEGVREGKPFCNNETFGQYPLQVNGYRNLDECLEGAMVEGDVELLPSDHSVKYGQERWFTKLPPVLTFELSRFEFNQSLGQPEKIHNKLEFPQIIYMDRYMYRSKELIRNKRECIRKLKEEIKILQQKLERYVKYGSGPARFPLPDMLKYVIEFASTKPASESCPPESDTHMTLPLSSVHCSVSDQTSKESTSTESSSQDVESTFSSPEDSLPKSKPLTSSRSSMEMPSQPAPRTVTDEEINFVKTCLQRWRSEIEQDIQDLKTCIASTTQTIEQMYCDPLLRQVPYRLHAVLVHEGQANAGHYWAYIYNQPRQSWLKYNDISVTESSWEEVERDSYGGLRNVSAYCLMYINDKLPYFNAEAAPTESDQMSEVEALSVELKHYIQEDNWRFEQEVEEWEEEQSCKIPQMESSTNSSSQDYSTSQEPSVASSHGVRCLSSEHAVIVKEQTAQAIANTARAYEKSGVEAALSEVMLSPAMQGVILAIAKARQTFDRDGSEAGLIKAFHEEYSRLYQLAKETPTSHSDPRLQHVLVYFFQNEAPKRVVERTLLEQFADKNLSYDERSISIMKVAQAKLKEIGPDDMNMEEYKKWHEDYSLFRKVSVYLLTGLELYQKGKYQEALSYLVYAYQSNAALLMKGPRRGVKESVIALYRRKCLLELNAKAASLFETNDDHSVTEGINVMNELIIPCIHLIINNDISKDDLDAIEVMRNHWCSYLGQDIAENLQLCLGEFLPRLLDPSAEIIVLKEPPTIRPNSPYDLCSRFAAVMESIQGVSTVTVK
Method in brief: as §1

Measured: log2 ratio of Biotin-Ahx-Ub-VS probe labelling

Chain of USP24 (Q9UPU5 whole entry): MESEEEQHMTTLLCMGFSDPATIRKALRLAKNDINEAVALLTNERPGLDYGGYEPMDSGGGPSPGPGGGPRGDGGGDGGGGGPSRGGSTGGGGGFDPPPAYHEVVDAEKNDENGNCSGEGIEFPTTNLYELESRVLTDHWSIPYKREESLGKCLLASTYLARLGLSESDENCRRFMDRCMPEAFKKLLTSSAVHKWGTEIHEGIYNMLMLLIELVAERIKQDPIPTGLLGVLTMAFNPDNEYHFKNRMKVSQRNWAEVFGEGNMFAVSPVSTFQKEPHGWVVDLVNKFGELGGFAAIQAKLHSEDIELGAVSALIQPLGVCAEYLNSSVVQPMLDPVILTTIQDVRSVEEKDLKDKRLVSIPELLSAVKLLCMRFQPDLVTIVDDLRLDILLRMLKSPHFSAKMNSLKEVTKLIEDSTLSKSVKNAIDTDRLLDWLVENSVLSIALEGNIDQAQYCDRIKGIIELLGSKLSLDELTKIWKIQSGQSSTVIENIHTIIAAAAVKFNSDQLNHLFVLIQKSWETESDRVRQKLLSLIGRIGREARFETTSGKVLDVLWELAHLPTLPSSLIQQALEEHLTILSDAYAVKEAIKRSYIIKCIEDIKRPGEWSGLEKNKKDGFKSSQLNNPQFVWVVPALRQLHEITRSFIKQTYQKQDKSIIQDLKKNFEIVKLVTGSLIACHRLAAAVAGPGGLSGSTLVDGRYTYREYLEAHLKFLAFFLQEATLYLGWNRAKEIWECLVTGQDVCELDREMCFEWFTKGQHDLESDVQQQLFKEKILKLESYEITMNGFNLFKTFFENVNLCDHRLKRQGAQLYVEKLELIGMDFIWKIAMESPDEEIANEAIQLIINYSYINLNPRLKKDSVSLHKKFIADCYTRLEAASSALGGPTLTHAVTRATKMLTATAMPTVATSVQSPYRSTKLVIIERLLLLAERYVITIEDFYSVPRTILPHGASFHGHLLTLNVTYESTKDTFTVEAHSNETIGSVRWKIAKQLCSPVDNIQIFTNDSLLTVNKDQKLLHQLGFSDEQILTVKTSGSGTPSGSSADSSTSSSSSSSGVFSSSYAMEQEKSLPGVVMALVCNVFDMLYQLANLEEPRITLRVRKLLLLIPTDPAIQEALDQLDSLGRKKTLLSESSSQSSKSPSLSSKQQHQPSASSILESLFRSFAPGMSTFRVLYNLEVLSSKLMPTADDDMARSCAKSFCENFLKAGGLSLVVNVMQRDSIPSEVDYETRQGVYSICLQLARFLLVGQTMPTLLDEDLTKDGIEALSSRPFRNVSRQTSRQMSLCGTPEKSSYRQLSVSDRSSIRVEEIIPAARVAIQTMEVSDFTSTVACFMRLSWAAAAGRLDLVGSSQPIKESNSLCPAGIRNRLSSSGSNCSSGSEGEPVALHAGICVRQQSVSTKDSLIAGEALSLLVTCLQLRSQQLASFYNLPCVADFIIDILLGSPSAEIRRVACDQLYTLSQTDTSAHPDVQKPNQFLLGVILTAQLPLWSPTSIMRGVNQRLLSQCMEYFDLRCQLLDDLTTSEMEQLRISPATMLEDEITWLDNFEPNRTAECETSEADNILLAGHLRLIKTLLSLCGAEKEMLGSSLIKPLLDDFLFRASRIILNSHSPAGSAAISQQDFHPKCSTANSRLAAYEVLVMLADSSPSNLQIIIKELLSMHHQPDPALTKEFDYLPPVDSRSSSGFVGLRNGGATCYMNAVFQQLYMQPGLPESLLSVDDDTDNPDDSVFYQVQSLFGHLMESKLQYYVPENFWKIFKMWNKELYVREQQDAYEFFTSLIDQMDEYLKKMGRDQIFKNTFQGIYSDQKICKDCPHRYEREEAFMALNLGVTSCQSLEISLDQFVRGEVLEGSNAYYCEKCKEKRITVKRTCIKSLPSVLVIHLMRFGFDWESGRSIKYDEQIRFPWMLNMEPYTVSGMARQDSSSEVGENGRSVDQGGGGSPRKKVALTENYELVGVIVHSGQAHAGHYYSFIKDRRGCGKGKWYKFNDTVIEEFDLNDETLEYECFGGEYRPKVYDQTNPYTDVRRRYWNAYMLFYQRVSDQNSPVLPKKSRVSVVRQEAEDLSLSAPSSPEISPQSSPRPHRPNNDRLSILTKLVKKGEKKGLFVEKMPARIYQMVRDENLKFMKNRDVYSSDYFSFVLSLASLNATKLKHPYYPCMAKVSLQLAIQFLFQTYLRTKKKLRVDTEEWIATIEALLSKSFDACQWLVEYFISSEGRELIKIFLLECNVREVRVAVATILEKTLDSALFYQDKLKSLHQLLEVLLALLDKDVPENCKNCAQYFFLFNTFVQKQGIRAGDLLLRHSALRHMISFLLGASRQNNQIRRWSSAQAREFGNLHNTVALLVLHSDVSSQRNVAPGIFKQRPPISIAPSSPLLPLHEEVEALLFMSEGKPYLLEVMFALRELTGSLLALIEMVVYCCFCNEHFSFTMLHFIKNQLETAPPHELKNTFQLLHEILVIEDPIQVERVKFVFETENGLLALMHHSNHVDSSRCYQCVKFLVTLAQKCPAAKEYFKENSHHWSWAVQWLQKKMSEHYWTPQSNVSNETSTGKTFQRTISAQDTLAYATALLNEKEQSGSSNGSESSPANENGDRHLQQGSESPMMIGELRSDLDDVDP

Cl.Cn1c(CNC(=O)CCl)nc2cccnc21
inactive: USP19 -0.0671 | USP24 -0.218 | USP25 -0.148 | USP28 -0.316
